Data: PubChem BioAssay (NCATS)
Inconclusive results are not listed. Calls of active or inactive are those of the source. Calls follow the shape of the dose curve; as a rule, active = well fitted inhibition curve with a large enough effect; inconclusive = small, poorly fitted or top-dose-only effect; inactive = no such curve, though single readings can be large or run the other way.

test system: Zika virus NS2B-NS3 protease (unlinked complex); assay: Primary screen GU Rhodamine qHTS for Zika virus inhibitors: Unlinked NS2B-NS3 protease assay (AID 1347159); details: Recombinant ZIKV NS2B-NS3 protease, Rhodamine110 substrate fluorescence; series mostly up to 107 µM; activity change, negative = inhibition: at the top concentration; also: nearly all actives have a fitted effect of over 60% in size
In short: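 Buffer 10 mM Tris-HCl pH 8.0, 0.01% Tween 20. Unlinked protease 25 nM; compound preincubation 15 min, RT, protected from light. Substrate Rhod110, 1.5 microM; ~15% conversion in 15 min.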
% is scaled to controls: 0 for no effect and ±100 for the full control effect; potency is read from the fitted curve at half-maximal effect.

SMILES	activity change, negative = inhibition	Potency
O=C(c1ccc(OC(F)F)c(C#Cc2ccccn2)c1)N1Cc2cccnc2C1	-10.2% (inactive)	–
CC1=C2C[C@@]3(C)C(CCC[C@@H]3C)C(O)C2OC1=O (some centres undefined)	8.28% (inactive)	–
C=C1CC2OC(=O)C(=C)C2C(O)/C=C(\C)CCC1O (centres undefined)	-11.6% (inactive)	–
CC(=O)O[C@@H]1CC[C@@]2(C)C(CC[C@]3(C)C2[C@H](O)C=C2[C@H]4[C@@H](C)[C@H](C)CC[C@]4(C)CC[C@]23C)[C@@]1(C)C(=O)O (some centres undefined)	–	7.08 µM (active)
COc1cc(CCc2cc(NC(=O)c3ccc(N4CC(C)NC(C)C4)cc3)n[nH]2)cc(OC)c1 (centres undefined)	107% (inactive)	–
COc1cc(-c2nc(N[C@H](CO)Cc3ccccc3)ccc2C(=O)NCCOc2ccccc2)cc(OC)c1OC	6.2% (inactive)	–
CC(C)(O)/C=C/C(=O)[C@](C)(O)[C@H]1[C@H](O)C[C@@]2(C)[C@@H]3CC=C4[C@@H](C[C@H](O[C@@H]5O[C@H](CO)[C@@H](O)[C@H](O)[C@H]5O)C(=O)C4(C)C)[C@]3(C)C(=O)C[C@]12C	-10.2% [at 32.5 µM] (inactive)	–
Cc1cn2c(n1)Cc1ccc(Cl)cc1C(c1ccc(N)cc1)=N2	139% (inactive)	–
COc1ccc(Sc2ccc(NC(=O)c3ccccc3Cl)cc2C#N)cc1	9.45% (inactive)	–
CC1(CO)CC2C(O)C3=C(CC(C)(O)C2C1)C(=O)OC3 (centres undefined)	14.2% (inactive)	–
CCC(C)C(=O)OC1C(C)C2(O)C(C=C(CO)CC3(O)C(=O)C(C)=CC32)C2C(C)(C)C12OC(=O)C(C)C (centres undefined)	-9.5% [at 57.1 µM] (inactive)	–
COc1cc([C@H]2O[C@H](c3cc(OC)c4c(c3)OCO4)[C@H](C)[C@H]2C)cc(OC)c1OC	16.4% [at 57.1 µM] (inactive)	–
N#Cc1ccc(COc2ccc(-c3cccc4nc(NC(=O)C5CC5)nn34)cc2)cn1	-19.5% (inactive)	–
Cn1ncc(Cl)c1-c1cc(C(=O)N[C@H](CN)Cc2ccc(F)c(F)c2)oc1Cl	168% (inactive)	–
Cn1cc(-c2cnn3c(N)c(Br)c(C4CCCNC4)nc23)cn1 (centres undefined)	3.59% (inactive)	–
CO[C@@H]1[C@H](O)CCC2(CO2)[C@H]1[C@@]1(C)O[C@@H]1CC=C(C)C (some centres undefined)	1.4% (inactive)	–
CC(C)OC(=O)N1CCC(Oc2ncnc3c2cnn3-c2ccc(S(C)(=O)=O)cc2F)CC1	-18.8% (inactive)	–
Cn1c(=O)c2c(ncn2Cc2ccc(C(C)(C)C)cc2)n(C)c1=O	-23.1% (inactive)	–
CN(C)CCN(Cc1ccccc1)C(=O)c1cc(-c2ccc(F)cc2)n2nc(C(C)(C)C)cc2n1	136% (inactive)	–
CC1CCC(=O)CC(SCC(O)C(=O)O)CCC(=O)O1 (centres undefined)	25.5% (inactive)	–

SMILES	activity change, negative = inhibition	Potency
Nc1nc(Nc2ccc3c(c2)CCC(N2CCCC2)CC3)nn1-c1cc2c(nn1)-c1ccccc1CCC2 (centres undefined)	–	50.1 µM (active)
CN1CCN(C2CCN(C(=O)Nc3cc(Oc4ccc(NC(=O)C5(C(=O)Nc6ccc(F)cc6)CC5)c(F)c4)ccn3)CC2)CC1	152% (inactive)	–
COc1ccc(C2Oc3c(OC)cc(CCCO)cc3C2COC2OC(CO)C(O)C(O)C2O)cc1OC (centres undefined)	-23.1% [at 57.1 µM] (inactive)	–
Cc1csc(N(C(=O)CSc2ccc(-c3ccccc3)nn2)C2CC2)n1	-6.04% (inactive)	–
COc1ccc([C@H]2OC[C@H]3O[C@@H](O[C@H]4[C@@H]2NC[C@@H]4O)[C@H](O)[C@H]3O)cc1	15.9% (inactive)	–
CCC(CC)Nc1nc(C)c(-c2ccc(OC(F)(F)F)cc2OC)nc1OC	145% (inactive)	–
O=C(NO)c1ccc(CC(=O)N(CCO)c2ccccc2)cc1	2.74% (inactive)	–
NCC(CNc1nc(Nc2cccc(NC(=O)N3CCCC3)c2)ncc1I)C(=O)c1cccs1 (centres undefined)	53.8% (inactive)	–
CC(O)(C(=O)C1CC1(CO)COC1OC(CO)C(O)C(O)C1O)C1C(O)CC2C3CC=C4CC(O)CC(O)C4(C)C3C(O)CC21C (centres undefined)	22% [at 32.5 µM] (inactive)	–
COC(=O)c1cc2c(C(F)(F)F)cc(-c3ccccc3)cc2n1O	–	12.6 µM (active)
COc1c(C)cc(NC(=O)c2nn(Cc3ccc(F)cc3)c3c2CN(C(=O)c2ccc[nH]2)C[C@]3(C)C(N)=O)cc1C	0% [at 32.5 µM] (inactive)	–
COC(=O)C[C@H]1C(C)(C)[C@H](OC(=O)c2ccccc2)C2CC3=C4CC(=O)O[C@@H](c5ccoc5)[C@]4(C)CCC3[C@@]1(C)C2=O (some centres undefined)	9.14% [at 57.1 µM] (inactive)	–
CNc1nc(Nc2ccc(C(=O)N3CCOCC3)cc2OC)nc2[nH]cc(Cl)c12	-4.68% (inactive)	–
COc1ccc(-c2ccc3c(N4CCOCC4C)nc(N4CCOCC4C)nc3n2)cc1CO (centres undefined)	-10.9% (inactive)	–
CN1CCc2cc3c(cc2C(=O)Cc2cc4c(cc2C1)OCO4)OCO3	0.862% (inactive)	–
Cc1cccc(C#Cc2cc(F)cc(C#N)c2)n1	30.1% (inactive)	–
CN(C)C(=O)NC1(c2ccccc2)CCN(CCC[C@]2(c3ccc(Cl)c(Cl)c3)CCCN(C(=O)c3ccccc3)C2)CC1	70.4% (inactive)	–
O=C(c1ccccc1)c1c(O)cc(O)cc1O[C@@H]1O[C@H](CO)[C@@H](O)[C@H](O)[C@H]1O	-26% (inactive)	–
O=C(NCC1(N2CCN(c3ccccc3)CC2)CCOCC1)c1cccnc1Sc1ccccc1	-1.36% (inactive)	–
